# Measurements: PubChem BioAssay AID588335 (The Scripps Research Institute Molecular Screening Center, 2011)
# The whole screen tested about 360,000 compounds, of which about 4,500 (1.2%) were called active. This excerpt belongs to a sample that is enriched for actives. Unmarked numbers belong to inactive results. Rule as the data show it: active = inhibition above about 30%; inactive = the rest.
# Assay: inhibition of GDH and TPI enzymes – biochemical, absorbance, full deck, artefact control for M. tuberculosis FBA inhibitor project, primary screen (AID 588335);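 also: 0% = DMSO wells and 100% = wells lacking the enzyme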
# Details: GDH-TPI coupled enzyme counterscreen, NADH absorbance; at 4.8 µM; stronger effect = higher value
row,SMILES,inhibition
1,CCC(C)Sc1nc2c(cnn2-c2ccc(F)cc2)c(=O)[nH]1 (stereo unspecified),8.15%
2,CCCc1ccc(C(O)c2ncc(-c3cccc(OC)c3)[nH]2)cc1 (stereo unspecified),-5.36%
3,C[C@H](NC(=O)C1CCN(S(=O)(=O)c2ccccc2)CC1)C(=O)NCc1ccccc1,-5.08%
4,NC(=O)CN1CCCC1c1ccc2c(c1)OCCO2 (stereo unspecified),-7.41%
5,CCC(C)(C)c1ccc(Oc2ccc(NC(=O)COC(=O)C3=COCCO3)cc2)cc1,-7.05%
6,C=CCn1c(=NC(=O)c2ccc(S(=O)(=O)N3CCCC3)cc2)sc2cc(NC(C)=O)ccc21,28.4%
7,C/C(=C\C(=O)c1ccccc1)Nc1cccc(O)c1,8.48%
8,O=C1CN(C(=O)CN2C(=O)NC3(CCCCC3)C2=O)c2ccccc2N1,7.32%
9,Cc1cc(=O)oc(C)c1C(=O)NCCN(C)Cc1ccccc1,45.1% (active)
10,CCOC(=O)c1c(C2CC2)csc1NC(=O)CSCc1c(C)noc1C,1.16%
11,CCc1nnc(NC(=O)/C=C/c2ccc(C)o2)s1,40.7% (active)
12,O=C(NCc1ccccc1)C(c1ccccc1)N(C(=O)c1csnn1)c1ccc(F)cc1 (stereo unspecified),-1.56%
13,Cc1ccc(C(=O)NCC(c2cccs2)N(C)C)cc1S(=O)(=O)N1CCOCC1 (stereo unspecified),3.9%
14,CCOC(=O)CN(C(=O)CN1CCOCC1)c1ccc(Br)cc1,9.62%
15,Cc1cc(C)n(-c2nnc(C)n2NC(=O)c2cccc(Cl)c2)n1,-3.66%
16,COc1ccc(C2/C(=C(/O)c3ccc(OC(C)C)cc3)C(=O)C(=O)N2CCCN2CCOCC2)cc1 (stereo unspecified),11.5%
17,COc1cc(OC)c(C(=O)NNC(=O)c2ccc(NS(=O)(=O)c3cccs3)cc2)cc1OC,12.8%
18,NCCCCCC(=O)N/N=C/c1ccc2nccnc2c1,26.5%
19,CCN(CC)c1ccc(/C=N/NC(=O)CNC(=O)c2cccs2)cc1,31.4% (active)
20,O=C(C1CCCO1)N1CCC(c2nc3ccccc3[nH]2)CC1 (stereo unspecified),-7.92%
21,O=C(COC(=O)c1ccc(N2CCCC2=O)cc1)c1ccc(OC(F)F)cc1,2.55%
22,O=C(Nc1ccc(C(=O)O)cc1)/C(=C\c1ccccc1)NC(=O)c1ccc(Br)cc1,-8.77%
23,CCCOc1cccc(C(=O)NCCCNC(=O)c2cccnc2)c1,-5.19%

row,SMILES,inhibition
1,COCCNc1cc(NCCOC)c([N+](=O)[O-])cc1[N+](=O)[O-],15.1%
2,O=c1c2ccccc2c(-c2ccccc2)nn1-c1ccccn1,1.89%
3,CCOc1cccc2cc(C(=O)OCC(=O)Nc3c(C)cccc3CC)c(=O)oc12,11.9%
4,COc1ccc(S(=O)(=O)N2CCN(C(=O)c3cccs3)CC2)cc1OC,-5.51%
5,Oc1c(Br)cc(/C=N/NC(=S)NCC2CCCO2)cc1Br (stereo unspecified),37.8% (active)
6,COc1ccc(Nc2cc(Sc3ccc(OC)cc3)ncn2)cc1,-3.81%
7,CCCCn1c(O)c(N=NC(=O)Cn2c(C(F)(F)F)nc3ccccc32)c2ccccc21,-14.8%
8,O=C(COc1ccc2ccc(=O)oc2c1)NCC(O)c1ccccc1 (stereo unspecified),7.87%
9,O=C(CC1SC(N2CCOCC2)=NC1=O)Nc1ccccc1F (stereo unspecified),10.5%
10,CCN(CC)CCCNC(=S)N(CCO)Cc1cc2cc3c(cc2[nH]c1=O)OCO3,10.3%
11,CC(C)(C)C(=O)c1cnc(Nc2ccccc2)s1,35.6% (active)
12,CC(C)CNC(=O)C(=O)NCC(c1ccc2c(c1)OCO2)N1CCOCC1 (stereo unspecified),-0.84%
13,Nc1nc(O)c(CC(=O)O)s1,5.96%
14,Cc1cccc(OCC(=O)NCCNC(=O)c2cccnc2)c1,-7.55%
15,CCSc1nnc(SCC(=O)NNC(=O)c2ccccc2F)s1,-1.01%
16,CC(C)(C)C1CCC(OC(=O)CCC(=O)Nc2ccccc2)CC1 (stereo unspecified),-9.56%
17,Cc1ccc2oc(=O)c3cnn(CC(=O)N(Cc4ccco4)C4CCCCC4)c3c2c1,0%
18,N#CCC(=O)N/N=C/c1ccc(SCC(=O)Nc2ccccc2)o1,15.4%
19,CSc1ccccc1NC(=O)CN(C)CC(=O)Nc1cccc(Br)c1,-2.5%
20,O=C(Cc1c(F)cccc1Cl)N1CCN(C(=O)c2ccco2)CC1,-4.08%
21,Cc1cccc(N2CCN(C(=O)CCS(=O)(=O)c3ccc4c(c3)NC(=O)C(C)S4)CC2)c1C (stereo unspecified),-2.95%
22,COc1ccc(Cl)cc1C(=O)NNC(=S)NC(=O)/C=C/c1ccco1,5.35%
23,CC1CCC2(CC1)NC(=O)N(Cc1nnc(-c3cccs3)o1)C2=O (stereo unspecified),-10.1%

row,SMILES,inhibition
1,CCOc1cc(/C=C2\SC(N3CCCCC3)=NC2=O)ccc1O,24.1%
2,COc1ccccc1Oc1ccc(N/C=C2/CCCC2=O)cc1,33.3% (active)
3,COC(=O)c1ccc(NC(=O)C23CC4CC(C2)CC(n2cnc(Cl)n2)(C4)C3)cc1,7.31%
4,CN(C)C(=O)CCc1ccc2c3c([nH]c2c1)[C@]1(C)[C@@H](C(=O)N2CCOCC2)C[C@H](CC(=O)NCCc2ccccn2)C(=O)N1CC3,3.64%
5,O=C1C(=O)N(CCCN2CCOCC2)C(c2ccc([N+](=O)[O-])cc2)/C1=C(\O)c1ccc2c(c1)OCCO2 (stereo unspecified),33.9% (active)
6,CC1CCCCC1NC(=O)COC(=O)Cc1ccc(Br)cc1 (stereo unspecified),0.32%
7,Cc1cc2c(C)nc(N/N=C/c3ccccc3)nc2o1,28.5%
8,COc1ccc(SC[C@H](Cc2ccccc2)N2CCN(CCc3ccccc3)CCC2=O)cc1,3.36%
9,CNC(=S)N/N=C/c1ccc(OCc2ccccc2)c(Br)c1,3.82%
10,CC(C)Nc1ccc(-n2nc3ccccc3[n+]2[O-])cc1,21.6%
11,O=C1C(=O)N(CCN2CCOCC2)C(c2cccc(Cl)c2)/C1=C(/O)c1ccc2c(c1)OCO2 (stereo unspecified),17.7%
12,Cc1ccc(NC2=NC(c3ccccc3)n3c(nc(C)cc3=O)N2)cc1 (stereo unspecified),4.69%
13,CC1C(=O)N2CCCc3cc(S(=O)(=O)NCc4ccc(F)cc4)cc1c32 (stereo unspecified),6.01%
14,CC(=O)c1ccc(OCCCC(=O)Nc2ccc(C)c(S(=O)(=O)N3CCOCC3)c2)cc1,7.22%
15,CC(Oc1cc2oc(=O)c3c(c2cc1Cl)CCCC3)C(=O)NCc1ccncc1 (stereo unspecified),30.8% (active)
16,CC12CCC(=O)N1C(C(=O)NCCN1C(=O)S/C(=C\c3ccccc3F)C1=O)CS2 (stereo unspecified),21.5%
17,O=C(NCCN1CCN(Cc2ccccc2)CC1)c1cc2c(=O)[nH]c3ccccc3c2s1,24.2%
18,O=C1N(Cc2ccc3c(c2)OCO3)c2ccccc2C1(O)c1c[nH]c2ccccc12 (stereo unspecified),7.18%
19,CCOC(=O)c1ccn(-c2nc(-c3ccco3)cc(C(F)(F)F)n2)n1,35.1% (active)
20,Cc1ccc(C(=O)COC(=O)CCCC(=O)NC2CCCCC2)cc1[N+](=O)[O-],-3%
21,O=C(CNC(=O)c1cccnc1)N/N=C/c1cc(Br)c(O)c(Br)c1,42% (active)
22,CCSc1nc2c(c(=O)[nH]1)C(c1cccnc1)C(C(=O)OC(C)C)=C(C)N2 (stereo unspecified),0.91%
23,CCCNC(=O)N1CCC(c2ccc3c(c2)OCO3)CC1,-5.17%

row,SMILES,inhibition
1,N#Cc1ccc(Cn2cc(C(=O)c3ccco3)c3ccccc32)cc1,31.5% (active)
2,COCCN(C(=O)c1ccccc1F)c1c(N)n(Cc2ccccc2)c(=O)[nH]c1=O,-6.6%
3,Cc1noc(COc2ccccc2OCc2onc(C)c2Cl)c1Cl,-5.03%
4,COc1ccc2c(c1)c(C(=O)N/N=C/c1cccs1)c(C)n2C,38.7% (active)
5,Cc1cc(=O)oc(C)c1C(=O)NCc1ccc(F)cc1,16.2%
6,O=C1c2cccc3cccc(c23)C(=O)N1c1cccc(O)c1,24.8%
7,COc1cc(/C=N/NC(=O)c2cc(-c3ccccc3C)nc3ccccc23)cc(OC)c1O,76.5% (active)
8,O=C(N/N=C/c1cc(Br)c(O)c([N+](=O)[O-])c1)C(O)(c1ccccc1)c1ccccc1,79.3% (active)
9,CCc1nnc(NS(=O)(=O)c2ccc(NC(=S)NC(=O)/C=C/c3cccs3)cc2)s1,32.2% (active)
10,CCOC(=O)c1c(/N=C/c2cc(C)ccc2O)sc2c1CCC2,9.89%
11,CCC1S/C(=N/N=C/c2ccco2)NC1=O (stereo unspecified),48.7% (active)
12,FC(F)(F)c1ccc2c3n(nc2c1)CCN=C3c1ccc(Cl)cc1,9.17%
13,COc1ccccc1C1=CC(=O)CCC1,10.9%
14,Cc1[nH]c(=O)c(C(=O)/C=C/c2ccccc2)c2c1CCCC2,12.9%
15,O=C(O)C1=CCCN(CCON=C(c2ccccc2)c2ccccc2)C1,-4.66%
16,C[C@@H]1O[C@@H](OC[C@H]2O[C@@H](Oc3c(-c4ccc(O)cc4)oc4cc(O)cc(O)c4c3=O)[C@H](O)[C@@H](O)[C@@H]2O)[C@H](O)[C@H](O)[C@H]1O,17.6%
17,CCOC(=O)c1c(C(C#N)C#N)cc(C)nc1C,34.7% (active)
18,C=CCc1cccc2cc(C(=O)OCC)c(=O)oc12,10.2%
19,Cc1onc(-c2ccccc2)c1-c1nnc(COC(=O)c2ccc(N(C)C)cc2)o1,16.8%
20,COc1cccc(N2CCN(C3CC(=O)N(c4ccc(Cl)cc4)C3=O)CC2)c1 (stereo unspecified),-9.65%
21,Cc1c(NC(=O)C(C)OC(=O)c2c3c(nc4ccccc24)CCC(C)C3)c(=O)n(-c2ccccc2)n1C (stereo unspecified),3.38%
22,COc1ccccc1C(=O)NC(=S)Nc1ccc(N2CCOCC2)cc1,19.6%
